The values below come from PubChem BioAssay (Tox21).

A short description of test [1]: qHTS assay to identify small molecule antagonists of the sonic hedgehog signaling (Shh) pathway (AID 1259369). Note: nearly all actives have a fitted effect of over 45% in size. Note: potency is the fitted concentration of half-maximal effect. The procedure, abridged:
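Conditioned medium drives Shh signalling in 3T3Gli1-Luc cells; compounds in DMSO co-applied, 24hr at 37 C, then luciferase luminescence.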
On the technique in general: In qHTS, concentration-response curves come from the screen itself.

Test [2] has as its target Estrogen receptor beta (Homo sapiens) (UniProt Q92731). Put plainly: qHTS assay to identify small molecule agonists of the estrogen receptor beta (ER-beta) signaling pathway (AID 1259377; active = well fitted activation curve with a large enough effect in the signal ratio in the repeat runs, not every such curve was filed as active; the % refers to the signal ratio). The procedure, abridged:
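Screening used GripTite ER-beta-UAS-bla cells held in 2% charcoal-stripped FBS medium. After overnight (16 hr) compound incubation at 37C, beta-lactamase activity was detected with a FRET substrate by fluorescence.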

For test [3] the target is unchanged. Kind of test: qHTS assay to identify small molecule antagonists of the estrogen receptor beta (ER-beta) signaling pathway (AID 1259378; active = well fitted inhibition curve with a large enough effect in the signal ratio in the repeat runs, not every such curve was filed as active; the % refers to the signal ratio; note: potency is the fitted concentration of half-maximal effect). The procedure, abridged: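 Antagonist mode: compounds added to beta-lactamase reporter HEK293T ER-beta-UAS cells stimulated with E2 (1nM final), 16 hr at 37C. LiveBLAzer B/G FRET substrate, 2 hours room temperature, fluorescence read-out.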

A short description of test [4]: qHTS assay to identify small molecule agonists of the androgen receptor (AR) signaling pathway in the presence of an antagonist - cell viability counter screen (AID 1259379; active = well fitted curve in the direction sought with a large enough effect in the repeat runs; an effect the other way counts as inactive or inconclusive; note: nearly all actives have a fitted effect of over 25% in size; note: potency is the fitted concentration of half-maximal effect). Put shortly:
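A CellTiter-Fluor read-out measured viability of MDA-kb2 reporter cells (MMTV promoter with AR and GR response elements). Treatment: nilutamide 3.0uM final with compounds at 15 concentrations, 16 hr, 37C, 0% CO2.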

Test [5] can be described thus: qHTS assay to identify small molecule agonists of the estrogen receptor beta (ER-beta) signaling pathway - cell viability counter screen (AID 1259380; active = well fitted curve in the direction sought with a large enough effect in the repeat runs; an effect the other way counts as inactive or inconclusive; note: nearly all actives have a fitted effect of over 30% in size; note: potency is the fitted concentration of half-maximal effect). Put shortly:
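Cells used were ER-beta-UAS-bla HEK293T in medium with 2% charcoal-stripped FBS. They were treated for 16 hr at 37C. Viability came from CellTiter-Glo luminescence.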

Test [6] can be described thus: qHTS assay to identify small molecule antagonists of the estrogen receptor beta (ER-beta) signaling pathway - cell viability counter screen (AID 1259382; active = well fitted curve in the direction sought with a large enough effect in the repeat runs; an effect the other way counts as inactive or inconclusive; note: nearly all actives have a fitted effect of over 55% in size; note: potency is the fitted concentration of half-maximal effect). Put shortly:
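Agonist-stimulated (1nM E2) ER-beta-UAS-bla HEK293T cells are incubated with library compounds for 16 hr at 37C. Cell viability is then assessed in the reporter-assay wells by adding CellTiter-Glo and reading luminescence after 30 min.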

Test [7] deals with Estrogen receptor (Homo sapiens) (UniProt P03372). Put plainly: qHTS assay to identify small molecule agonists of the estrogen receptor alpha (ER-alpha) signaling pathway in the presence of an antagonist (AID 1259383). Note: top concentration of the series differs between compounds; nearly all actives have a fitted effect of over 15% in size. Put shortly: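 Using VM7Luc4E2 cells seeded 24hr before treatment, antagonist ICI-182,780 (10.0nM final) was added, followed by compounds at 15 concentrations. Plates incubated 22hr; ONE-Glo luminescence quantified reporter activity.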

Test [8] in a line: qHTS assay to identify small molecule agonists or antagonists of the thyroid stimulating hormone receptor (TSHR) signaling pathway - wild type cell line counter screen (AID 1259384). Put shortly: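 Counter screen in untransfected Hek293: compounds (15-point titration, triplicate) plus phosphodiesterase inhibitor Ro20-1724 added after 18 h plating; 30 min RT. Intracellular cAMP via competitive d2/cryptate immunoassay, 1 h incubation.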

Test [9] has as its target Thyrotropin receptor (Homo sapiens) (UniProt P16473). Kind of test: qHTS assay to identify small molecule antagonists of the thyroid stimulating hormone receptor (TSHR) signaling pathway (AID 1259385). Note: nearly all actives have a fitted effect of over 20% in size. Put shortly: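 Antagonist mode: compound-treated TSHR-expressing HEK293 cells were stimulated with 1.5 ng/mL TSH (final) in presence of Ro20-1724 for 30 min at RT. HTRF cAMP detection after 1 h; each compound tested at 15 concentrations, triplicate.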

The target of test [10] is Androgen receptor (Homo sapiens) (UniProt P10275). Put plainly: qHTS assay to identify small molecule agonists of the androgen receptor (AR) signaling pathway in the presence of an antagonist (AID 1259381). Note: nearly all actives have a fitted effect of over 15% in size. Put shortly:
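Using human MDA-kb2 cells with an MMTV promoter–luciferase construct (AR and GR response elements), agonist activity is scored under 3.0uM nilutamide (final) co-treatment; 16hr incubation, 37C, luminescence readout via ONE-Glo.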

A number with no mark means an inactive call. Results filed as inconclusive are left out. Active and inactive are the calls of the source. Unless noted, calls come from the whole dose curve.

Sequence of Estrogen receptor beta (Homo sapiens) (Q92731 whole entry, looked up): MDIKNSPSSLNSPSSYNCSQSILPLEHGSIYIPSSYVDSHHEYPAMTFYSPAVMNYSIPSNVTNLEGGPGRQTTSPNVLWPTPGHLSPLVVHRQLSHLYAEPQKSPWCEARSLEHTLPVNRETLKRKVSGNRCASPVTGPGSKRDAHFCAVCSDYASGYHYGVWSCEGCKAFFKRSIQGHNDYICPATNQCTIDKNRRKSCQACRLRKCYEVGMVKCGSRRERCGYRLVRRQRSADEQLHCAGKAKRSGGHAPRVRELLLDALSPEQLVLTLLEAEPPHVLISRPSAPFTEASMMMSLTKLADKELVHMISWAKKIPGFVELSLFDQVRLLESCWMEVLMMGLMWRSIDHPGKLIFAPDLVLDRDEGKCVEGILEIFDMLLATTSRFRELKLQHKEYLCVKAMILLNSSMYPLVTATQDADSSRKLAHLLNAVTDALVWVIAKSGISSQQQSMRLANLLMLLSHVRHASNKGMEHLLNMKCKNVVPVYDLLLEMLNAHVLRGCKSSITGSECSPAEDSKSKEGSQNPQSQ
Sequence of Estrogen receptor (Homo sapiens) (P03372 whole entry, looked up): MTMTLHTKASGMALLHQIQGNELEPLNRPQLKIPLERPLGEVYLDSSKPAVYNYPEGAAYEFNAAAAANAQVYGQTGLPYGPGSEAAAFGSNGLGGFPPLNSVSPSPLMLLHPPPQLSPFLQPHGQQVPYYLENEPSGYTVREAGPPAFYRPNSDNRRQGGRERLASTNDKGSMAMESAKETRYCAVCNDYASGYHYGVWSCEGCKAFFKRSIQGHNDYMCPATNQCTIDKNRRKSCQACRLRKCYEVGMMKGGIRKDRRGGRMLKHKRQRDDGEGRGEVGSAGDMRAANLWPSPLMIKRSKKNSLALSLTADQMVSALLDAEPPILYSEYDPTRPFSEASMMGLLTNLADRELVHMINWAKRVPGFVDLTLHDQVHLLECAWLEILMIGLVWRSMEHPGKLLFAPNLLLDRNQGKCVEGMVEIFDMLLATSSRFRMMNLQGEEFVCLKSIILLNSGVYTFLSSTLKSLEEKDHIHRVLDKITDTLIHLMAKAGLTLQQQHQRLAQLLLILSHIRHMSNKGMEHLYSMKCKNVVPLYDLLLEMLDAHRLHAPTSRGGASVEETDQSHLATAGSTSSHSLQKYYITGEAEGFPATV
Sequence of Thyrotropin receptor (Homo sapiens) (P16473 whole entry, looked up): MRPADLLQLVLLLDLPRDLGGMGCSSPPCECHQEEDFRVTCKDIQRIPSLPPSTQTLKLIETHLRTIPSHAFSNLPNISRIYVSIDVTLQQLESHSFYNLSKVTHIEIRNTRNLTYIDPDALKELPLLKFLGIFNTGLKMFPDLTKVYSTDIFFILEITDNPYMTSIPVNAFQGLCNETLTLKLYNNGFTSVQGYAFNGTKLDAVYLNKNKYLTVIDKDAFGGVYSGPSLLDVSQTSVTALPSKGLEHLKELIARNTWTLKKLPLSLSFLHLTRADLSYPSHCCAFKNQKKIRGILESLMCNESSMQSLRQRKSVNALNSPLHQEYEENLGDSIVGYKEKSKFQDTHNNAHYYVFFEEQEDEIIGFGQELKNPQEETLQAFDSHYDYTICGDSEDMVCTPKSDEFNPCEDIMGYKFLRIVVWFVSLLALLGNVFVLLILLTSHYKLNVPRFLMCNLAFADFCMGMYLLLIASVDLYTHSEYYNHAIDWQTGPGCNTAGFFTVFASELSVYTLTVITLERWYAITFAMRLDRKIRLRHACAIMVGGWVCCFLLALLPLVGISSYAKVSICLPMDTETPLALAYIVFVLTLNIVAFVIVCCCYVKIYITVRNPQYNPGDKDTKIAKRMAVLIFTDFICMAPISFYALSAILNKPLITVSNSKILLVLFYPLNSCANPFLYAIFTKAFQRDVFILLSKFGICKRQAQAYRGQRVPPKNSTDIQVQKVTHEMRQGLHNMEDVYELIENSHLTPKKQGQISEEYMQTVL
Sequence of Androgen receptor (Homo sapiens) (P10275 whole entry, looked up): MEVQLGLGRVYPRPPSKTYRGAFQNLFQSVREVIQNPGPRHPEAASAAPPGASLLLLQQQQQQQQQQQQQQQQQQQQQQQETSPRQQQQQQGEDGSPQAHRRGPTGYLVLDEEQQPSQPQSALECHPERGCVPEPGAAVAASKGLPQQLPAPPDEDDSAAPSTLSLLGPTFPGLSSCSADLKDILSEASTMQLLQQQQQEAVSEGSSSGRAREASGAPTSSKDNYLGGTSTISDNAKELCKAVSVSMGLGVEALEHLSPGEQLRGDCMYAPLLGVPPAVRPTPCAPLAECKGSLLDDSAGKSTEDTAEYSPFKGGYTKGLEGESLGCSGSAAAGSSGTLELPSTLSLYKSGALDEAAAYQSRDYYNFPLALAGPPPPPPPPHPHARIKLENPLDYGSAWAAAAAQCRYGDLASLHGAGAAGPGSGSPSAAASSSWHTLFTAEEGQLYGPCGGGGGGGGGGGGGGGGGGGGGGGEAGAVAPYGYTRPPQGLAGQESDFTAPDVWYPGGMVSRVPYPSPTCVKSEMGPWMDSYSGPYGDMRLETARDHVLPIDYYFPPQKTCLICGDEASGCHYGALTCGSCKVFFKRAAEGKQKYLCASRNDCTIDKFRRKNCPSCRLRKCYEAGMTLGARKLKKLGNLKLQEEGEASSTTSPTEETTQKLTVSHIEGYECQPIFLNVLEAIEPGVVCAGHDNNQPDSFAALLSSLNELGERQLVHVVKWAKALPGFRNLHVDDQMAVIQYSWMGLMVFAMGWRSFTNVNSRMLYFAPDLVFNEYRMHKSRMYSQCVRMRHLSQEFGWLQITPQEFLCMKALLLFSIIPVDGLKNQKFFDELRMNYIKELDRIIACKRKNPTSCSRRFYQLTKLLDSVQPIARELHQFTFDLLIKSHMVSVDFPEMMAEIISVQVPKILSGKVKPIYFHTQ

As for `CC1CCCCC1NC(=O)Nc1ccccc1` (stereo unspecified), the Potency result in [1], in [3], in test [4], in [5], in test [6] and in [7] was “inactive” each time. Further, the Potency entry in test [8] and in test [9] was “inactive” each time. The compound was called inactive in test [2].
With `CCOC(=O)CP(=O)(OCC)OCC`, the Potency result in test [1], in test [3], in [4], in [5], in test [6] and in test [7] was “inactive” throughout. Besides, the Potency entry in test [8] and in test [9] was “inactive” each time. Also, the outcome in test [2] was inactive.
Consider `CCS(=O)(=O)C(C)(C)S(=O)(=O)CC`, for which the Potency entry in test [1], in test [3], in [4], in test [5], in test [6] and in test [7] was “inactive” each time. Further, the Potency result in test [9] was “inactive”. The call in test [2] was inactive.
As to `CCCSC(=O)Cl`, the Potency result in [1], in [3], in [4], in test [5], in [6] and in [7] was “inactive” throughout. For the same compound, the Potency entry in test [8] and in [9] was “inactive” each time. In addition, in test [2], the call was inactive.
As to `CCCCc1c(C)nc(NCC)[nH]c1=O`, the Potency result in test [1], in test [3], in test [4], in [5], in test [6] and in [7] was “inactive” each time. The Potency result in [8] and in [9] was “inactive” in each case. Further, the compound was classed as inactive in test [2].
As to `OCCBr`, the Potency result in test [1], in [3], in test [4], in test [5], in test [6] and in test [7] was “inactive” in each case. Further, in [8], the Potency entry was “inactive”. Also, the result in test [2] was inactive.
`COP(=S)(OC)Oc1ccc(S(N)(=O)=O)cc1`: the Potency result in test [1], in test [3], in test [4], in [5], in test [6] and in [7] was “inactive” each time. Moreover, the Potency entry in test [8] and in test [9] was “inactive” each time. For the same compound, the result in test [2] was inactive.
On to `CC1(C)C(=O)NC(=O)NC1=O`, for which the Potency entry in [1], in test [3], in test [4], in [5], in test [6] and in test [7] was “inactive” in each case. For the same compound, in test [8], the Potency result is “inactive”. The call in [2] was inactive.
Take `COc1cccc2c1cc([N+](=O)[O-])c1c(C(=O)O)cc3c(c12)OCO3`: the Potency in test [1] is 1.54 µM (active); in [3], 19.3 µM (active); in test [4], 48.6 µM (active); in test [5] it was 48.6 µM (active); in test [6], 54.5 µM (active). In addition, the compound was called inactive in [2]. Also, the Potency result in test [7], in [8] and in [9] was “inactive” in each case.
`CC(=O)Nc1cc([As](=O)(O)O)ccc1O`: the Potency entry in [1], in test [3], in test [4], in test [5], in [6] and in [7] was “inactive” each time. The Potency result in [8] and in test [9] was “inactive” each time. For the same compound, the call in test [2] was inactive.
Turning to `O=C1OC(=O)C2C1C1(Cl)C(Cl)=C(Cl)C2(Cl)C1(Cl)Cl` (stereo unspecified), the Potency entry in test [1], in [3], in test [4], in test [5], in test [6] and in [7] was “inactive” each time. The Potency result in test [8] and in test [9] was “inactive” throughout. In addition, the compound was classed as inactive in [2].
For `OC(Cn1cncn1)(c1ccc(F)cc1)c1ccccc1F` (stereo unspecified), the Potency result in test [1], in [3], in test [4], in test [5], in test [6] and in test [7] was “inactive” each time. The Potency entry in [8] and in [9] was “inactive” each time. For the same compound, the compound was called inactive in [2].
Turning to `C=CC1CC=CCC1` (stereo unspecified), the Potency result in test [1], in [3], in test [4], in [5], in test [6] and in [7] was “inactive” throughout. Besides, the Potency result in test [8] was “inactive”. In addition, the outcome in [2] was inactive.
For the compound `CCC1(c2ccccc2)C(=O)N=C(O)NC1=O` (stereo unspecified), the Potency result in test [1], in test [3], in test [4], in test [5], in [6] and in test [7] was “inactive” in each case. Also, the Potency entry in test [8] is “inactive”. The compound was called inactive in test [2].
As to `O=C1OC(c2ccc(O)c(S(=O)(=O)O)c2)(c2ccc(O)c(S(=O)(=O)O)c2)c2c(Br)c(Br)c(Br)c(Br)c21`, the Potency entry in test [1], in test [3], in test [4], in test [5], in [6] and in [7] was “inactive” each time. The Potency result in [8] and in test [9] was “inactive” in each case. In addition, the compound was called inactive in [2].
On to `CCCCN(CCCCO)N=O`, for which the Potency entry in test [1], in test [3], in test [4], in test [5], in test [6] and in [7] was “inactive” in each case. In addition, the Potency entry in test [8] and in test [9] was “inactive” throughout. In addition, in test [2], the result was inactive.
With `O=[N+]([O-])c1ccc2c3c(cccc13)CC2`, in test [1], the Potency was 21.7 µM (active). Further, the outcome in test [2] was inactive. The Potency result in test [3], in test [4], in [5], in test [6], in [7] and in test [8] was “inactive” each time. Moreover, the Potency result in test [9] was “inactive”.
For the compound `CS(=O)(=O)c1cc(C(F)(F)F)ccc1C(=O)c1cnoc1C1CC1`, the Potency result in test [1], in test [3], in test [4], in test [5], in [6] and in test [7] was “inactive” throughout. The Potency result in test [9] is “inactive”. Moreover, in test [2], the result was inactive.
Turning to `CCOP(=S)(OCC)Oc1cc(-c2ccccc2)on1`, the Potency result in [1], in test [3], in test [4], in [5], in [6] and in test [7] was “inactive” each time. In [8], the Potency result is “inactive”. The result in [2] was inactive.
On to `BrCCCCCCBr`, for which, in test [1], the Potency was 24.3 µM (active). Besides, the call in test [2] was inactive. Further, the Potency result in test [3], in test [4], in [6], in test [7] and in [9] was “inactive” each time.
`CCOP(=S)(OCC)Oc1ncn(-c2ccccc2)n1`: the Potency result in test [1], in test [3], in test [4], in test [10], in test [6] and in [7] was “inactive” in each case. In addition, in test [2], the compound was called inactive.
Take `Clc1cccc(N2CCNCC2)c1`: the Potency entry in [1], in test [3], in [4], in test [6], in test [7] and in test [9] was “inactive” in each case. Besides, the call in test [2] was inactive.
Take `CN/C(=N\[N+](=O)[O-])NCC1CCOC1` (stereo unspecified): the Potency entry in [1], in [3], in [4], in test [5], in test [6] and in test [8] was “inactive” throughout. In addition, in test [9], the Potency entry was “inactive”. The result in test [2] was inactive.
For `C1CCC(C2CCCCC2)CC1`, the Potency entry in [1], in [3], in test [4], in test [7], in [8] and in test [9] was “inactive” each time. In test [2], the result was inactive. The Potency in [5] is 38.6 µM (active).
As to `Clc1ccccc1N1CCNCC1`, the Potency entry in test [1], in test [3], in test [4], in test [10], in test [6] and in [7] was “inactive” in each case. For the same compound, the Potency entry in [8] is “inactive”. For the same compound, in [2], the compound was called inactive.
With `COC(=O)c1ccccc1S(=O)(=O)NC(=O)Nc1nc(C)cc(C)n1`, the Potency entry in test [1], in [3], in test [4], in test [5], in [6] and in test [8] was “inactive” throughout. In addition, the Potency result in [9] is “inactive”. In test [2], the result was inactive.
Consider `O=C(Cc1ccccc1)OCc1ccccc1`, for which the Potency result in [1], in [3], in test [4], in test [6], in test [7] and in test [8] was “inactive” throughout. For the same compound, the Potency result in [9] is “inactive”. In test [2], the result was inactive.
Take `CN1C[C@@H](NS(=O)(=O)N(C)C)C[C@@H]2c3cccc4c3c(cn4C)C[C@H]21`: the Potency result in [1], in test [3], in [4], in [6] and in test [8] was “inactive” each time. For the same compound, in test [2], the outcome was inactive.
